We go through 40 compounds from the supplement of paper PMC6992640.

The subject of this assay is UCD52 (cells of a triple-negative basal-like breast cancer xenograft). In words: cell viability of combination (% of vehicle); higher = less cytotoxic. The conditions noted are these: 1 µM; 72 h; partner dose: 10 nM. Here is the method:
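PDX cells were treated for 72 h with each drug at 1 µM plus afatinib (10 nM; 1 µM for WHIM30). Luciferase viability is expressed as percent of vehicle.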
`COCCn1c2c([n+](Cc3cnccn3)c1C)C(=O)c1ccccc1C2=O.[Br-]` + CN(C)C/C=C/C(=O)Nc1cc2c(Nc3ccc(F)c(Cl)c3)ncnc2cc1O[C@H]1CCOC1 [Afatinib]: the “cell viability of combination” value was determined as 15.2.
For the compound `Cc1nc(Nc2ncc(C(=O)Nc3c(C)cccc3Cl)s2)cc(N2CCN(CCO)CC2)n1` + CN(C)C/C=C/C(=O)Nc1cc2c(Nc3ccc(F)c(Cl)c3)ncnc2cc1O[C@H]1CCOC1 [Afatinib], the “cell viability of combination” value worked out at 27.6.
`CCC(=C(c1ccccc1)c1ccc(OCCN(C)C)cc1)c1ccccc1.O=C(O)CC(O)(CC(=O)O)C(=O)O` [Tamoxifen Citrate] + CN(C)C/C=C/C(=O)Nc1cc2c(Nc3ccc(F)c(Cl)c3)ncnc2cc1O[C@H]1CCOC1 [Afatinib]: the “cell viability of combination” value stood at 69.5.
Then `CC(C)(C)Cn1c(N)nc2ccc(-c3[nH]c(C(C)(C)C)nc3-c3ccc(F)cc3)nc21.CS(=O)(=O)O.CS(=O)(=O)O` + CN(C)C/C=C/C(=O)Nc1cc2c(Nc3ccc(F)c(Cl)c3)ncnc2cc1O[C@H]1CCOC1 [Afatinib], with 30.3.
For the compound `Clc1ccc(C(Cn2ccnc2)OCc2ccc(Sc3ccccc3)cc2)c(Cl)c1.O=[N+]([O-])O` (stereo not given) [Fenticonazole Nitrate] + CN(C)C/C=C/C(=O)Nc1cc2c(Nc3ccc(F)c(Cl)c3)ncnc2cc1O[C@H]1CCOC1 [Afatinib], the “cell viability of combination” value turned out to be 59.9.
Take `CC(C)CC(NC(=O)CNC(=O)c1cc(Cl)ccc1Cl)B(O)O` (stereo not given) + CN(C)C/C=C/C(=O)Nc1cc2c(Nc3ccc(F)c(Cl)c3)ncnc2cc1O[C@H]1CCOC1 [Afatinib]: the “cell viability of combination” value amounted to 18.1.
Regarding `CN1CCN(CCCN2c3ccccc3Sc3ccc(C(F)(F)F)cc32)CC1.Cl.Cl` [Trifluoperazine 2HCl] + CN(C)C/C=C/C(=O)Nc1cc2c(Nc3ccc(F)c(Cl)c3)ncnc2cc1O[C@H]1CCOC1 [Afatinib], the “cell viability of combination” value came to 73.1.
Then `Cl.Cl.Fc1ccc(C(c2ccc(F)cc2)N2CCN(CC=Cc3ccccc3)CC2)cc1` [Flunarizine 2HCl] + CN(C)C/C=C/C(=O)Nc1cc2c(Nc3ccc(F)c(Cl)c3)ncnc2cc1O[C@H]1CCOC1 [Afatinib], with 77.
Then `CCN(CC)CCNC(=O)c1c(C)[nH]c(C=C2C(=O)Nc3ccc(F)cc32)c1C` [Sunitinib] + CN(C)C/C=C/C(=O)Nc1cc2c(Nc3ccc(F)c(Cl)c3)ncnc2cc1O[C@H]1CCOC1 [Afatinib], with 50.4.
Then `CC(C)c1nc(N(C)S(C)(=O)=O)nc(-c2ccc(F)cc2)c1C=CC(O)CC(O)CC(=O)[O-].CC(C)c1nc(N(C)S(C)(=O)=O)nc(-c2ccc(F)cc2)c1C=CC(O)CC(O)CC(=O)[O-].[Ca+2]` (stereo not given) [Rosuvastatin Calcium] + CN(C)C/C=C/C(=O)Nc1cc2c(Nc3ccc(F)c(Cl)c3)ncnc2cc1O[C@H]1CCOC1 [Afatinib], with 55.2; and `COC(=O)C12CCC(C)(C)CC1C1C(=O)C=C3C4(C)C=C(C#N)C(=O)C(C)(C)C4CCC3(C)C1(C)CC2` (stereo not given) [Bardoxolone methyl] + CN(C)C/C=C/C(=O)Nc1cc2c(Nc3ccc(F)c(Cl)c3)ncnc2cc1O[C@H]1CCOC1 [Afatinib], with 47.9.
As for `CC(C)C[C@H](NC(=O)[C@H](Cc1ccccc1)NC(=O)c1cnccn1)B(O)O` [Bortezomib] + CN(C)C/C=C/C(=O)Nc1cc2c(Nc3ccc(F)c(Cl)c3)ncnc2cc1O[C@H]1CCOC1 [Afatinib], the “cell viability of combination” value was determined as 15.1.
On to `COc1cc2c(Oc3ccc4[nH]c(C)cc4c3F)ncnc2cc1OCCCN1CCCC1` [Cediranib (AZD217)] + CN(C)C/C=C/C(=O)Nc1cc2c(Nc3ccc(F)c(Cl)c3)ncnc2cc1O[C@H]1CCOC1 [Afatinib], for which the “cell viability of combination” value was 24.5.
The same measure for `CC1=CC(=O)c2ccccc2C1=O` [Menadione] + CN(C)C/C=C/C(=O)Nc1cc2c(Nc3ccc(F)c(Cl)c3)ncnc2cc1O[C@H]1CCOC1 [Afatinib]: 74.6.
Then `CN1CCN(c2ccc(C(=O)/N=c3\[nH][nH]c4ccc(Cc5cc(F)cc(F)c5)cc34)c(NC3CCOCC3)c2)CC1` [Entrectinib] + CN(C)C/C=C/C(=O)Nc1cc2c(Nc3ccc(F)c(Cl)c3)ncnc2cc1O[C@H]1CCOC1 [Afatinib], with 54.3; and `CCOc1nc2cccc(C(=O)OC(C)OC(=O)OC3CCCCC3)c2n1Cc1ccc(-c2ccccc2-c2nn[nH]n2)cc1` (stereo not given) [Candesartan Cilexetil] + CN(C)C/C=C/C(=O)Nc1cc2c(Nc3ccc(F)c(Cl)c3)ncnc2cc1O[C@H]1CCOC1 [Afatinib], with 74.5.
On to `CNCCCC12CCC(c3ccccc31)c1ccccc12.Cl` [Maprotiline HCl] + CN(C)C/C=C/C(=O)Nc1cc2c(Nc3ccc(F)c(Cl)c3)ncnc2cc1O[C@H]1CCOC1 [Afatinib], for which the “cell viability of combination” value stood at 61.4.
Then `[O-]n1ccccc1=S.[O-]n1ccccc1=S.[Zn+2]` [Zinc Pyrithione] + CN(C)C/C=C/C(=O)Nc1cc2c(Nc3ccc(F)c(Cl)c3)ncnc2cc1O[C@H]1CCOC1 [Afatinib], with 56.
For the compound `Cc1ccc(C(=O)N(CCCN)C(c2nc3cc(Cl)ccc3c(=O)n2Cc2ccccc2)C(C)C)cc1` (stereo not given) + CN(C)C/C=C/C(=O)Nc1cc2c(Nc3ccc(F)c(Cl)c3)ncnc2cc1O[C@H]1CCOC1 [Afatinib], the “cell viability of combination” value came out at 36.
Turning to `COCCOC(=O)C1=C(C)NC(C)=C(C(=O)OCC=Cc2ccccc2)C1c1cccc([N+](=O)[O-])c1` (stereo not given) [Cilnidipine] + CN(C)C/C=C/C(=O)Nc1cc2c(Nc3ccc(F)c(Cl)c3)ncnc2cc1O[C@H]1CCOC1 [Afatinib], the “cell viability of combination” value amounted to 70.6.
Then `COc1cc2nccc(Oc3ccc(NC(=O)NC4CC4)c(Cl)c3)c2cc1C(N)=O` [Lenvatinib (E7080)] + CN(C)C/C=C/C(=O)Nc1cc2c(Nc3ccc(F)c(Cl)c3)ncnc2cc1O[C@H]1CCOC1 [Afatinib], with 39.8; and `CC(O)C(=O)O.CC(O)C(=O)O.CN1CCN(c2ccc3c(c2)NC(=C2C(=O)N=c4cccc(F)c4=C2N)N3)CC1` [Dovitinib Dilactic acid] + CN(C)C/C=C/C(=O)Nc1cc2c(Nc3ccc(F)c(Cl)c3)ncnc2cc1O[C@H]1CCOC1 [Afatinib], with 56.7; and `Cc1cccc(CN2CCN(C(c3ccccc3)c3ccc(Cl)cc3)CC2)c1.Cl.Cl` (stereo not given) [Meclizine 2HCl] + CN(C)C/C=C/C(=O)Nc1cc2c(Nc3ccc(F)c(Cl)c3)ncnc2cc1O[C@H]1CCOC1 [Afatinib], with 68.6.
Regarding `CCc1c(Cl)c(O)c(Cl)c(O)c1C(=O)OC1C(C)OC(OCC2=CC=CCC(O)C(C)=CC(CC)C(OC3OC(C)(C)C(OC(=O)C(C)C)C(O)C3O)C(C)=CC(C)=CCC(C(C)O)OC2=O)C(OC)C1O` (stereo not given) [Fidaxomicin] + CN(C)C/C=C/C(=O)Nc1cc2c(Nc3ccc(F)c(Cl)c3)ncnc2cc1O[C@H]1CCOC1 [Afatinib], the “cell viability of combination” value stood at 81.9.
With `CC(C)CC(NC(=O)C(NC(=O)c1cccc(-c2ccccc2)n1)C(C)O)B(O)O` (stereo not given) + CN(C)C/C=C/C(=O)Nc1cc2c(Nc3ccc(F)c(Cl)c3)ncnc2cc1O[C@H]1CCOC1 [Afatinib], the “cell viability of combination” value was 18.9.
Take `Nc1ncn(C2OC(CO)C(O)C2O)c(=O)n1` (stereo not given) [5-Azacytidine] + CN(C)C/C=C/C(=O)Nc1cc2c(Nc3ccc(F)c(Cl)c3)ncnc2cc1O[C@H]1CCOC1 [Afatinib]: the “cell viability of combination” value came out at 58.5.
For `CN(C)CCOc1ccc(C(=C(CCCl)c2ccccc2)c2ccccc2)cc1.O=C(O)CC(O)(CC(=O)O)C(=O)O` [Toremifene Citrate] + CN(C)C/C=C/C(=O)Nc1cc2c(Nc3ccc(F)c(Cl)c3)ncnc2cc1O[C@H]1CCOC1 [Afatinib], the “cell viability of combination” value stood at 77.4.
For the compound `Cc1c(C(=O)NN2CCCCC2)nn(-c2ccc(Cl)cc2Cl)c1-c1ccc(Cl)cc1` [Rimonabant] + CN(C)C/C=C/C(=O)Nc1cc2c(Nc3ccc(F)c(Cl)c3)ncnc2cc1O[C@H]1CCOC1 [Afatinib], the “cell viability of combination” value came out at 75.
The same measure for `CCCCc1oc2ccc(NS(C)(=O)=O)cc2c1C(=O)c1ccc(OCCCN(CCCC)CCCC)cc1.Cl` [Dronedarone HCl] + CN(C)C/C=C/C(=O)Nc1cc2c(Nc3ccc(F)c(Cl)c3)ncnc2cc1O[C@H]1CCOC1 [Afatinib]: 63.6; for `CC(C)c1nc(CN(C)C(=O)NC(C(=O)NC(Cc2ccccc2)CC(O)C(Cc2ccccc2)NC(=O)OCc2cncs2)C(C)C)cs1` (stereo not given) [Ritonavir] + CN(C)C/C=C/C(=O)Nc1cc2c(Nc3ccc(F)c(Cl)c3)ncnc2cc1O[C@H]1CCOC1 [Afatinib]: 62.5; for `CCOC(=O)C1=C(COCCN)NC(C)=C(C(=O)OC)C1c1ccccc1Cl` (stereo not given) [Amlodipine] + CN(C)C/C=C/C(=O)Nc1cc2c(Nc3ccc(F)c(Cl)c3)ncnc2cc1O[C@H]1CCOC1 [Afatinib]: 79.6.
`CO[C@H]1C[C@@H]2CC[C@@H](C)[C@@](O)(O2)C(=O)C(=O)N2CCCC[C@H]2C(=O)O[C@H]([C@H](C)C[C@@H]2CC[C@@H](O)[C@H](OC)C2)CC(=O)[C@H](C)/C=C(\C)[C@@H](O)[C@@H](OC)C(=O)[C@H](C)C[C@H](C)/C=C/C=C/C=C/1C` [Rapamycin (Sirolimus)] + CN(C)C/C=C/C(=O)Nc1cc2c(Nc3ccc(F)c(Cl)c3)ncnc2cc1O[C@H]1CCOC1 [Afatinib]: the “cell viability of combination” value turned out to be 42.5.
Then `CC(O)C(=O)O.CCOc1ccc2nc3cc(N)ccc3c(N)c2c1.O` [Ethacridine lactate monohydrate] + CN(C)C/C=C/C(=O)Nc1cc2c(Nc3ccc(F)c(Cl)c3)ncnc2cc1O[C@H]1CCOC1 [Afatinib], with 70.5.
`CN(C)c1ccc(C(=C2C=CC(=[N+](C)C)C=C2)c2ccc(N(C)C)cc2)cc1.[Cl-]` [Crystal Violet] + CN(C)C/C=C/C(=O)Nc1cc2c(Nc3ccc(F)c(Cl)c3)ncnc2cc1O[C@H]1CCOC1 [Afatinib]: the “cell viability of combination” value was 41.
`Cl.Fc1ccc(C2CCNCC2COc2ccc3c(c2)OCO3)cc1` (stereo not given) [Paroxetine HCl] + CN(C)C/C=C/C(=O)Nc1cc2c(Nc3ccc(F)c(Cl)c3)ncnc2cc1O[C@H]1CCOC1 [Afatinib]: the “cell viability of combination” value came out at 60.4.
As to `O=C(C=Cn1cnc(-c2cc(C(F)(F)F)cc(C(F)(F)F)c2)n1)NNc1cnccn1` + CN(C)C/C=C/C(=O)Nc1cc2c(Nc3ccc(F)c(Cl)c3)ncnc2cc1O[C@H]1CCOC1 [Afatinib], the “cell viability of combination” value was 52.2.
Then `CCCCc1oc2ccc(NS(C)(=O)=O)cc2c1C(=O)c1ccc(OCCCN(CCCC)CCCC)cc1` [Dronedarone] + CN(C)C/C=C/C(=O)Nc1cc2c(Nc3ccc(F)c(Cl)c3)ncnc2cc1O[C@H]1CCOC1 [Afatinib], with 57.7; and `COc1ccc2c(O[C@H]3CC4C(=O)N(C)CCCC/C=C\[C@H]5C[C@@]5(C(=O)NS(=O)(=O)C5CC5)NC(=O)[C@@H]4C3)cc(-c3nc(C(C)C)cs3)nc2c1C` (stereo not given in full) [Simeprevir] + CN(C)C/C=C/C(=O)Nc1cc2c(Nc3ccc(F)c(Cl)c3)ncnc2cc1O[C@H]1CCOC1 [Afatinib], with 64.5.
Turning to `CS(=O)(=O)O.Cc1c(O)cccc1C(=O)NC(CSc1ccccc1)C(O)CN1CC2CCCCC2CC1C(=O)NC(C)(C)C` (stereo not given) [Nelfinavir Mesylate] + CN(C)C/C=C/C(=O)Nc1cc2c(Nc3ccc(F)c(Cl)c3)ncnc2cc1O[C@H]1CCOC1 [Afatinib], the “cell viability of combination” value amounted to 47.9.
The same measure for `CC(NCCCc1cccc(C(F)(F)F)c1)c1cccc2ccccc12` (stereo not given) [Cinacalcet] + CN(C)C/C=C/C(=O)Nc1cc2c(Nc3ccc(F)c(Cl)c3)ncnc2cc1O[C@H]1CCOC1 [Afatinib]: 59.9.
